The source of these data is PubChem BioAssay AID588590 (National Center for Advancing Translational Sciences (NCATS), 2011).

Structures are written as SMILES. Several values for one entry are separate records, joined by “and”; a condition that tells them apart may be missing. Equal entries are not always repeated. In all, about 390,000 compounds went through this assay and about 4,000 (1%) were called active. Another 7% or so got no clear call; they are omitted. For the sample, actives were picked, then their nearest neighbours and some compounds at random. Unmarked numbers belong to inactive results. Calls come from the whole dose curve; as a rule, active = well fitted inhibition curve with a large enough effect; inconclusive = small, poorly fitted or top-dose-only effect, or another doubt; inactive = no such curve, though single readings can be large or run the other way.
Potency is the fitted concentration of half-maximal effect.

Sequence of DNA polymerase iota (Homo sapiens) (Q9UNA4 whole entry, looked up): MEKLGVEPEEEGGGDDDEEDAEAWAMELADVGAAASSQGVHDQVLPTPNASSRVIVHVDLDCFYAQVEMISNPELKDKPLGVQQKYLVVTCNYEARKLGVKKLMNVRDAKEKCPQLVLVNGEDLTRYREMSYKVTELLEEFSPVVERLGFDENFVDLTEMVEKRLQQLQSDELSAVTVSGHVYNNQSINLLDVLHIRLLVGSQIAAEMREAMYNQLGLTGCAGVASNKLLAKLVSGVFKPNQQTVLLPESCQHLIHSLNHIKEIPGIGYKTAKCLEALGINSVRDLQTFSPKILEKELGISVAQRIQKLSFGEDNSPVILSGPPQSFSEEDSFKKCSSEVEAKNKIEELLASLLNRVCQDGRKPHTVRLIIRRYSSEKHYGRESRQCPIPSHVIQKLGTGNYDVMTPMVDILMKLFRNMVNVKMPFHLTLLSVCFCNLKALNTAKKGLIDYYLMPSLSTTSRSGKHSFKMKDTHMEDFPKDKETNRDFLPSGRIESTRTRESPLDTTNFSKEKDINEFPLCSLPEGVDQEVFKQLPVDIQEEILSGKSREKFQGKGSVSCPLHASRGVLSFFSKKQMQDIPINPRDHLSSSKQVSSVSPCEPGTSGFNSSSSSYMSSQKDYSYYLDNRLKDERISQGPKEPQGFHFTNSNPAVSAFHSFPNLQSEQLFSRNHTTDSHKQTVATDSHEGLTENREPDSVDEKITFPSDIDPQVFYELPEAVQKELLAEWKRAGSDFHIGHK

For the test, the target named is DNA polymerase iota (Homo sapiens) (UniProt Q9UNA4). Briefly: qHTS for Inhibitors of Polymerase Iota. Particulars: Pol iota fluorescent replication assay, 10 min; series mostly up to 115 µM; activity, negative = inhibition: at the top concentration. Summed up:
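Pol iota at 10 nM preincubated 15 min with compounds at room temperature; reaction started with fluorescent substrate, 50 nM final. Fluorescence read kinetically at 0 and 10 min; buffer-only wells as negative control.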
(In general: qHTS replaces the single test concentration by a dilution series.)
Regarding `CCOC(=O)c1sc2nc(CSCC(=O)OCc3ccc(C(=O)OC)o3)[nH]c(=O)c2c1C`, the “activity, negative = inhibition” value was 23.8%.

`OCCN1CCOCCOCCN(CCO)CCN(CCO)CC1`: the “activity, negative = inhibition” value was 10.2%.

For `CC1=NN(c2ccc(Cl)c(C(=O)O)c2)C(=O)/C1=C/c1ccc(-c2ccccc2[N+](=O)[O-])o1`, the Potency is 1.41 µM (active).

On to `COC(=O)c1ccc(NC(=O)c2cnn(-c3ccc(Cl)cc3)c2C2CCN(C(=O)OC(C)(C)C)CC2)cc1`, for which the Potency is 89.1 µM (active).

Take `Cc1ccc(-c2nnc(Nc3ccc(C(=O)N(C)C)cc3)c3ccccc23)cc1S(N)(=O)=O`: the “activity, negative = inhibition” value is -7.39%.

For the compound `CC(=O)Oc1cccc(N2C(=O)CC(Nc3ccc(N4CCOCC4)cc3)C2=O)c1` (stereo unspecified), the Potency was 20 µM (active).

As to `CC(C)(C)OC(=O)N1CCC(c2c(C(=O)NCc3ccccn3)cnn2-c2ccc(F)cc2)CC1`, the “activity, negative = inhibition” value was 23.8%.

Consider `CCOc1ccccc1NC(=O)Cn1nnc(C(=O)Nc2ccc(C)c(C)c2)c1N`, for which the “activity, negative = inhibition” value is -19.8%.

As to `O=C(Nc1c(-c2ccc(F)cc2)nc2ccccn12)c1cccc(F)c1`, the “activity, negative = inhibition” value was -14.9%.

For `O=C(O)c1ccc(NN=CC2=C(N3CCOCC3)/C(=C/c3ccccc3)CC2)cc1`, the Potency was 20 µM (active).

`Cc1c(NC(=O)C(C)(C)C)cccc1-c1nc2ccccc2s1`: the “activity, negative = inhibition” value is 11.4%.

In the case of `CCCCCn1c(CCNC(=O)c2ccc(F)cc2)nc2ccccc21`, the “activity, negative = inhibition” value was 17.1%.

Turning to `CN(Cc1ccccc1)S(=O)(=O)c1nnc(NC(=O)c2ccccc2F)s1`, the “activity, negative = inhibition” value is 1.73%.

Regarding `COC(=O)c1cc(NC(=O)c2sc3ccccc3c2Cl)cc(C(=O)OC)c1`, the “activity, negative = inhibition” value was 8.39%.

As for `Cc1ccc(N=C2NC(=O)/C(=C/C=C/c3ccco3)S2)cc1C`, the Potency is 11.2 µM (active).

As for `COc1ccccc1CNC(=O)CS(=O)(=O)c1cccc2nsnc12`, the “activity, negative = inhibition” value is 1.49%.

As for `Cn1c(=O)cc(OCC(=O)N2CCN(c3ccccc3)CC2)c2ccccc21`, the “activity, negative = inhibition” value was 4.97%.

As for `O=C(COc1ccc(Cl)cc1)N1CCN(S(=O)(=O)c2ccc(Cl)cc2)CC1`, the “activity, negative = inhibition” value is 0.841%.

As for `COc1cc(OC)c(/C=C/c2ccnc3ccccc23)c(OC)c1`, the “activity, negative = inhibition” value was 6.37%.

As to `O=C(CCS(=O)(=O)c1ccc(Br)cc1)NCCc1ccc(Cl)cc1`, the “activity, negative = inhibition” value is -25.8%.

As to `O=C(Nc1ccccc1)N(Cc1cccnc1)Cc1ccco1`, the “activity, negative = inhibition” value was -13.8%.

On to `COC1=C/C(=C/c2c(N)n3nc(CC(=O)N4CCOCC4)sc3nc2=O)C=CC1=O`, for which the Potency is 22.4 µM (active).

Take `Cc1c(CCO)sc[n+]1CC(=O)c1ccc2ccccc2c1`: the “activity, negative = inhibition” value was 5.31%.

Regarding `CCCSc1ncccc1C(=O)O`, the “activity, negative = inhibition” value is 8.93%.

Take `COc1ccccc1-n1c(-c2cc(-c3ccco3)[nH]n2)n[nH]c1=S`: the Potency was 8.91 µM (active).

In the case of `O=C(COc1ccccc1)Nc1ccc(N2CCN(C(=O)c3cccs3)CC2)cc1`, the “activity, negative = inhibition” value was 115%.

For `Cc1cc2occ(CC(=O)NNC(=O)c3ccccc3F)c2cc1C`, the “activity, negative = inhibition” value is 9.31%.

As to `CCn1cc(C(=O)N(C)Cc2ccccc2)c(=O)c2cc(S(=O)(=O)N3CCCCCC3)ccc21`, the “activity, negative = inhibition” value is 15.7%.

As for `CC(=O)c1ccc(S(=O)(=O)N2CCC3(CC2)OCCO3)cc1`, the “activity, negative = inhibition” value is 16.8%.

For the compound `CCOC(=O)c1cccc(NC(=O)C(Cc2ccccc2)NS(=O)(=O)c2cccc3nsnc23)c1` (stereo unspecified), the “activity, negative = inhibition” value is 39.6%.

For the compound `COc1cccc(CNC(=O)c2ccc3c(Cl)c4c(nc3c2)CCCC4)c1`, the Potency was 89.1 µM (active).

On to `CCc1ccc(-c2cc(C(=O)NN3CCN(C)CC3)c3ccccc3n2)cc1`, for which the “activity, negative = inhibition” value was 25.1%.

On to `Cc1nc2nc(SCC(=O)NCc3ccco3)nn2c(C)c1Cc1ccccc1`, for which the Potency was 50.1 µM (active).

As to `O=C(N/N=C/c1ccco1)c1ccc(C(=O)N/N=C/c2ccco2)o1`, the Potency is 50.1 µM (active).

Consider `CCOC(=O)C1CCCN(C(=O)Cn2ncc3c(C)n(Cc4ccc(F)cc4)c(C)c3c2=O)C1` (stereo unspecified), for which the “activity, negative = inhibition” value was 18.1%.

As for `CN(Cc1ccccc1)C(=O)c1cc2c(=O)n(C)c3ccccc3c2s1`, the “activity, negative = inhibition” value is -0.232%.

For `Cc1ccc(C)c(NC(=O)C2Cc3ccccc3CN2C(=O)OCc2ccccc2)c1` (stereo unspecified), the “activity, negative = inhibition” value is -32.5%.

Turning to `Cc1ccc(Cl)cc1N1CCN(C(=O)c2cccn3c(=O)c4cc(Cl)ccc4nc23)CC1`, the “activity, negative = inhibition” value is 34.6%.

With `OC[C@H]1O[C@@H](n2cnc3c(NC4CCCC4)ncnc32)[C@H](O)[C@H]1O`, the “activity, negative = inhibition” value is -2.79% [at 58.9 µM].

In the case of `CO/N=C(\C(=O)N[C@@H]1C(=O)N2C(C(=O)O)=C(COC(C)=O)CS[C@H]12)c1csc(N)n1` (stereo in doubt), the Potency is 20 µM (active) and 17.8 µM (active) and 11.2 µM (active).

Consider `CCOc1ccc(NC(=O)C/C(C)=N/NC(=O)Cc2cccs2)cc1`, for which the “activity, negative = inhibition” value was 16.3%.

In the case of `Cc1ccccc1CN1CCC(CNC(=O)c2c(C)oc3ncnc(N4CCCCC4)c23)CC1`, the “activity, negative = inhibition” value was -25.9%.

For the compound `Cc1[nH]c2ccccc2c1C(=O)C(=O)N(C)c1ccccc1`, the “activity, negative = inhibition” value is 27.1%.

`CCc1nn(CC(=O)Nc2cccc(C)c2C)c(=O)c2cc3sccc3n12`: the “activity, negative = inhibition” value was -1.22%.

Regarding `COc1ccc(-c2nc(S(=O)(=O)c3ccccc3)c(N3CCCCC3)o2)cc1`, the “activity, negative = inhibition” value is 8.68%.

On to `COC(=O)c1ccc(NC(=O)CCc2c(C)nn(-c3ccc(N4CCCC4)nn3)c2C)cc1`, for which the “activity, negative = inhibition” value was 3.11%.
